The record followed here is PubChem BioAssay (NCATS).

Molecules are shown by their SMILES. Records with an inconclusive call do not appear. Entries that show only a call come without a potency. A number with no mark means an inactive call. Calls of active or inactive are those of the source. The call rests on the fitted dose curve; in most records, active means well fitted inhibition curve with a large enough effect; inconclusive means small, poorly fitted or top-dose-only effect; inactive means no such curve, though single readings can be large or run the other way.
Potency means the concentration at half of the fitted maximal effect.

Cytochrome P450 3A7 (Homo sapiens), sequence (P24462 whole entry, looked up): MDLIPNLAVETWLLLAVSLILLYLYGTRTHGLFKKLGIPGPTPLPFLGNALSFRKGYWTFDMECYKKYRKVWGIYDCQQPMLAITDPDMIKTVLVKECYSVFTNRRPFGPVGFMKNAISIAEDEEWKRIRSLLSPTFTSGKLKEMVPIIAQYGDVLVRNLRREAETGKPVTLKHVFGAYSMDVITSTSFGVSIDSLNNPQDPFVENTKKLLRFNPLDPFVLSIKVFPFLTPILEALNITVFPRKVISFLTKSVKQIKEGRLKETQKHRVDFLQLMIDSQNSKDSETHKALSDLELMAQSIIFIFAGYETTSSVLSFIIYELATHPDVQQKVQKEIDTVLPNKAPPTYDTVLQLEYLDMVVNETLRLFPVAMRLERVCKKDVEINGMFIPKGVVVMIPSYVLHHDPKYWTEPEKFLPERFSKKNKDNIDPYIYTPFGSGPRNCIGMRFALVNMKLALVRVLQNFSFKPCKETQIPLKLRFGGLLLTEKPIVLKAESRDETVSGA

For this test, the target named is Cytochrome P450 3A7 (Homo sapiens) (UniProt P24462). In words: Cytochrome P450 family 3 subfamily A member 7 (CYP3A7) small molecule antagonists: luciferase biochemical qHTS assay (AID 1963596). Further: nearly all actives have a fitted effect of over 40% in size. The note with it: P450-Glo CYP3A7 enzyme luminescence, 1 h; series mostly up to 57.4 µM. In short, it runs like this:
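P450-Glo luminescent assay: CYP3A7 enzyme converts a proluciferin substrate to luciferin, detected by luciferase reagent; light proportional to activity. Compounds in DMSO preincubated 10 min with enzyme-substrate mix at room temperature, then NADPH regeneration added for 1 h.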
(qHTS replaces the single test concentration by a dilution series.)
As for `O=P(O)(O)OC(CO)CO`, the Potency result is “inactive”.
Still for that read-out and setting: as for `COc1cc(C(=O)NC(c2ccc(Cl)cc2)c2cc(Cl)c3cccnc3c2O)cc(OC)c1OC` (stereo not given), the entry is “inactive”; as for `CCc1cc2c(=O)c(-c3nc4ccccc4s3)coc2c(CN2CCCCC2)c1O`, “inactive”.
Same read-out and setting: next, `CCc1cnc(N2CCC(c3nc(COc4ccc(-n5cnnn5)cc4)cs3)CC2)nc1`: “inactive”; `C=CC1=C(C(=O)O)N2C(=O)[C@@H](NC(=O)/C(=N\OCC(=O)O)c3csc(N)n3)[C@H]2SC1`: “inactive”; `COc1cc(Cc2cnc(N)nc2N)c(C(C)C)cc1OC`: “inactive”.
Take `CN(C)CCOC(c1ccc(Cl)cc1)c1ccccn1` (stereo not given): the Potency entry was “inactive”.
Same read-out and setting: next, `Fc1ccc(-c2c3cccc(C(F)(F)F)c3nn2Cc2ccc(F)cc2Cl)cc1`: “inactive”; `Cc1c(C)n(CCN(C)C)c2ccc(C(=O)OCCN(C)C)cc12`: “inactive”.
Turning to `COC(=O)CCC(=O)CN`, the Potency result is “inactive”.
The same measure, in the same setting: next, `COc1ccc(C(=O)Nc2ccc3oc(-c4ccc(OC)cc4)nc3c2)cc1`: “inactive”.
With `Cc1ccc(-n2nc3c(N4CCCC(C(=O)NCc5ccccc5C)C4)nnc(C)c3c2C)cc1` (stereo not given), the Potency is 756 nM (active).
On the same count and under the same terms, as for `CCC(CC)Nc1nc(C)c(-c2ccc(OC(F)(F)F)cc2OC)nc1OC`, the entry is “inactive”; as for `COc1ccc(C=CC(=O)O)cc1`, “inactive”.
With `FC(F)OC(Cl)C(F)(F)F` (stereo not given), the Potency result was “inactive”.
For the molecule `O=C(c1ccc(OC(F)F)c(C#Cc2ccccn2)c1)N1Cc2cccnc2C1`, the Potency result is “inactive”.
As to `CCCC(=O)O`, the Potency entry is “inactive”.
As for `Cc1ccc(S(=O)(=O)N[C@@H]2CCCC[C@H]2O)cc1`, the Potency entry is “inactive”.
The same measure, in the same setting: as for `Cc1cc(OCc2nc(-c3ccccc3Cl)cs2)ccc1OCC(=O)O`, the entry is “inactive”.
For the molecule `CC1=CC(O)=NS(=O)(=O)O1`, the Potency result is “inactive”.
Same read-out and setting: as for `c1ccc(C(OC2CCN(CCCc3nn[nH]n3)CC2)c2ccccc2)cc1`, the entry is “inactive”.
With `CCOC(C)OCC`, the Potency result is “inactive”.
The same measure, in the same setting: next, `Nc1ccn(C2O[C@H](CO)[C@@H](O)[C@@H]2O)c(=O)n1` (stereo not given in full): “inactive”; `COc1cc(NC(=O)c2ccccn2)ccc1Cl`: “inactive”.
Turning to `Cc1ccc(C)c(Nc2nc3nonc3nc2Nc2cccc(C)c2C)c1`, the Potency result was “inactive”.
With `CNc1ccc([N+](=O)[O-])cc1-n1cnc(-c2ccc(C(F)(F)F)cc2)c1`, the Potency result was “inactive”.
On the same count and under the same terms, as for `COc1ccccc1Nc1nc(-c2ccccc2F)nc2ccccc12`, the entry is “inactive”; as for `Oc1ccc(C2(c3ccccc3F)CCC(F)(F)CC2)cc1`, 5010 nM (active); as for `CN[C@@H]1[C@@H](O)[C@@H](O[C@@H]2[C@@H](O)[C@H](O[C@H]3O[C@H]([C@@H](C)NC)CC[C@H]3N)[C@@H](N)C[C@H]2N)OC[C@]1(C)O`, “inactive”.
On the same count and under the same terms, next, `Cc1ccc(S(=O)(=O)N2CCc3cc(C(=O)Nc4ccc(C(F)(F)F)cc4)ccc32)cc1`: “inactive”.
Still for that read-out and setting: as for `NS(=O)(=O)c1ccc(NC(=O)Nc2ccc(F)cc2)cc1`, the entry is “inactive”.
`CC(C)c1ccc(-n2ncc3c(=O)n(CC(=O)Nc4cc(F)ccc4Cl)cnc32)cc1`: the Potency entry was “inactive”.
For `COc1ccc(C(=O)NC(c2ccccc2Cl)c2cc(Cl)c3cccnc3c2O)cc1` (stereo not given), the Potency result is “inactive”.
Same read-out and setting: next, `O=C(OCc1ccccc1)c1cccnc1`: “inactive”.
Still for that read-out and setting: as for `COCC(=O)N1CCc2cc(-c3csc(NC(=O)c4cc(OC)cc(OC)c4)n3)ccc21`, the entry is “inactive”.
`O=C(O)C1CN(Cc2ccc(-c3nc4cc(Cc5ccccc5F)ccc4s3)c(F)c2)C1`: the activity change, negative = inhibition was -6.84% [at 11.5 µM].
`COc1cc(F)c(C(C)C)cc1-c1ccc(C(F)(F)F)cc1CN1C(=O)OC(c2cc(C(F)(F)F)cc(C(F)(F)F)c2)C1C` (stereo not given): the Potency entry was “inactive”.
Turning to `O=C1CCC(=O)N1CO`, the Potency result is “inactive”.
On the same count and under the same terms, as for `COC(C(=O)N1Cc2[nH]nc(NC(=O)c3ccc(N4CCN(C)CC4)cc3)c2C1)c1ccccc1` (stereo not given), the entry is “inactive”; as for `Cn1c(=O)c2c(nc(CN3CCN(C(=O)C4CC4)CC3)n2Cc2cccc(F)c2)n(C)c1=O`, “inactive”.
